Assay outcomes deposited in PubChem by National Center for Advancing Translational Sciences (NCATS).
An excerpt weighted towards active compounds, which were near 3.7% of everything screened.
GLP1R inv ag = qHTS of GLP-1 Receptor Inverse Agonists (Inhibition Mode); HEK293 GLP-1R CRE-luciferase, luminescence, 24 h; GLP-1R form is constitutively active; Potency, µM (series often up to 38.3 µM), hits mostly inhibitors; actives 1.6% (n = 410,000); Glucagon-like peptide 1 receptor (Homo sapiens), P43220; note: nearly all actives have a fitted effect of over 55% in size
Target sequence (P43220 whole entry, looked up): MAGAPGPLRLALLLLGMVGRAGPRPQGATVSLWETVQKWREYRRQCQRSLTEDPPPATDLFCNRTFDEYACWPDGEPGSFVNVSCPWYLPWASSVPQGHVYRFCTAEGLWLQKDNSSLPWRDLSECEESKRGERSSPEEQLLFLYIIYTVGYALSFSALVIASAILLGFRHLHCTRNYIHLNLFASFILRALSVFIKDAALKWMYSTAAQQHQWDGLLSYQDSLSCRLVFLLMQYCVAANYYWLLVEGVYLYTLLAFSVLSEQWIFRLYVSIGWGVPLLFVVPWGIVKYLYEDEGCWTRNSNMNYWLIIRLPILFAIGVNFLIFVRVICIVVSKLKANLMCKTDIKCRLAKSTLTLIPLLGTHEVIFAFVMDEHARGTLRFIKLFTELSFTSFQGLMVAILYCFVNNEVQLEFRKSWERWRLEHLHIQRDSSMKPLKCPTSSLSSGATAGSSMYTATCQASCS
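Cells are plated, allowed 12 hours at 37 deg C, then treated with compounds for 24 hr before luciferase detection reagent is added and luminescence is read after 12 min at room temperature. The HEK293 line carries constitutively active GLP-1R with a cAMP-responsive reporter.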
GLP-1R agonist = qHTS of GLP-1 Receptor Agonists | AID 624172, 2012 | Potency, µM (top dose mostly 45.6 µM), usual class: activators | HEK293 GLP-1R CRE-luciferase, luminescence, 4-6 h; cells express a hypersensitive GLP-1R form | actives 0.007% (n = 380,000) | Glucagon-like peptide 1 receptor (Homo sapiens), P43220
ATXN2 expr inh = Primary qHTS for Inhibitors of ATXN expression. HEK-293 ATXN2-luciferase reporter, luminescence, 24 h. Potency, µM (series often up to 57 µM), actives largely listed as inhibitors. actives 0.72% (n = 360,000). AID 1745845, 2022; note: nearly all actives have a fitted effect of over 55% in size
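qHTS (up to 57 uM final) was run with 24 h compound exposure of reporter cells at 37 °C. Each well was multiplexed: SteadyGlo luminescence measured ATXN2-luciferase expression after a fluorogenic Gly-Phe-AFC viability readout (25 uM final).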
ATXN viability = Viability Counterscreen for Primary qHTS for Inhibitors of ATXN expression; S2 cells (HEK-293 line with an ATXN2-luciferase reporter) viability, CellTiter-Fluor protease fluorescence, 24 h; Potency, µM (series often up to 56.7 µM), most hits filed as cytotoxic; actives 0.49% (n = 400,000); note: nearly all actives have a fitted effect of over 40% in size
TGFb SMAD3 inh = qHTS for Inhibitors of TGF-b. AID 588855, 2011. Potency, µM (series often up to 46.1 µM), most hits filed as inhibitors. actives 1.2% (n = 410,000). HepG2 CAGA-GFP TGF-b/SMAD3 reporter, GFP fluorescence, 18 h; TGF-beta stimulated, 500 pg/mL final; note: nearly all actives have a fitted effect of over 65% in size
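Read-out: total well GFP (ex488/em500-530) summed from mean per-cell fluorescence. Cells: HEPG2 CAGA-GFP, 1% FBS DMEM, 18 h at 37 degrees C with 500 pg/mL final TGF-beta. Unstimulated wells served as the full-inhibition control; stimulated DMSO wells = 0%.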
HepG2 viability = qHTS for Inhibitors of TGF-b: Cytotox Counterscreen; HepG2 CAGA-GFP viability, ATP luminescence, 18 h; Potency, µM (doses to about 46.1 µM), usual class: cytotoxic; actives 0.76% (n = 410,000); AID 588856, 2011
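CellTiter-Glo luminescence gave cytotoxicity after 18 hours at 37 degrees C. The cells were HepG2 CAGA-GFP in 1% FBS DMEM, stimulated with 500 pg/mL TGF-beta after compound addition. %Activity was normalised to no-cell wells (complete cell-killing) and DMSO (no toxicity), and curves were fitted and classified.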
Each line names hits and unclear results; the compound was inactive in the other large screens; ! = not confirmed by another sample. Calls come from the whole dose curve; as a rule, active = well fitted curve in the direction sought with a large enough effect; inconclusive = small, poorly fitted or top-dose-only effect, or another doubt; inactive = no such curve, though single readings can be large; an effect the other way counts as inactive or inconclusive.

CCOC(=O)N1CCN(CC(=O)Nc2c(C(=O)OC)[nH]c3cc(C)ccc23)CC1	none
Cc1cc(C)cc(NC(=O)NCC(O)COc2ccc([N+](=O)[O-])cc2)c1 (stereo not drawn)	GLP1R inv ag 8.9µM, TGFb SMAD3 inh inconclusive (no result: ATXN2 expr inh)
OC(COC(c1ccc(Cl)cc1)c1ccc(Cl)cc1)CN1CCc2ccccc2C1 (stereo not drawn)	GLP1R inv ag 5µM, ATXN2 expr inh 28µM, TGFb SMAD3 inh inconclusive, HepG2 viability 11µM (no result: ATXN viability)
C[C@@H]1CN([C@@H](C)CO)C(=O)c2cc(Br)cnc2O[C@@H]1CN(C)Cc1ccc(Oc2ccccc2)cc1	GLP1R inv ag inconclusive, ATXN viability 25µM, TGFb SMAD3 inh inconclusive
Cc1cccc(NC(=O)c2ccc(Cl)c(S(=O)(=O)N3CCCC3)c2)n1	none
O=C(O)c1cccc(NC(=S)NC(NC(=O)c2ccco2)C(Cl)(Cl)Cl)c1 (stereo not drawn)	none
Cc1onc(-c2ccccc2Cl)c1C(=O)Nc1nnc(-c2ccc(F)cc2)s1	GLP1R inv ag inconclusive
COc1ccc2c(CNCc3cccs3)c(C(=O)O)n(Cc3ccc(F)cc3Cl)c2c1	TGFb SMAD3 inh inconclusive
CN(C)c1ccc(/C=C/c2sc3ccccc3[n+]2Cc2ccccc2)cc1	TGFb SMAD3 inh inconclusive (no result: GLP1R inv ag, GLP-1R agonist, ATXN2 expr inh, ATXN viability)
CCOC(=O)c1c(-c2ccccc2)oc2ccc(OC)cc12	GLP1R inv ag inconclusive
O=C(Nc1nc2ccc(F)cc2s1)c1nc(S(=O)(=O)Cc2ccccc2F)ncc1Cl	ATXN2 expr inh 25.1µM, ATXN viability 11.2µM, TGFb SMAD3 inh 6.31µM, HepG2 viability 7.08µM (no result: GLP-1R agonist)
C=Cc1ccc(Cn2c(C(=O)O)c(CNCc3ccc(F)cc3)c3ccc(C)cc32)cc1	GLP1R inv ag inconclusive, ATXN2 expr inh inconclusive, ATXN viability 18µM, TGFb SMAD3 inh 13µM (no result: GLP-1R agonist)
COc1ccccc1NC(=O)c1sc2nc3n(c(=O)c2c1C)N=C(c1cccc(Br)c1)CS3	none (no result: GLP-1R agonist)
CC(=O)N(C(C)=O)c1nc(-c2ccccc2)cn1/N=C/c1ccccc1	GLP1R inv ag 7.94µM, TGFb SMAD3 inh inconclusive
OC(c1ccccc1)(c1nc(-c2ccc(Cl)cc2)cs1)C(F)(F)F (stereo not drawn)	GLP1R inv ag inconclusive, ATXN viability inconclusive, TGFb SMAD3 inh inconclusive, HepG2 viability 15.8µM
CCS(=O)(=O)c1c([N+](=O)[O-])ncn1C	ATXN viability inconclusive, TGFb SMAD3 inh 18µM (no result: ATXN2 expr inh)
O=C(NCC(O)COc1ccc([N+](=O)[O-])cc1)Nc1ccccc1 (stereo not drawn)	none
CSc1nnc(NC(=O)c2nc(S(=O)(=O)Cc3ccccc3F)ncc2Cl)s1	GLP1R inv ag inconclusive, ATXN viability inconclusive, TGFb SMAD3 inh inconclusive
O=C(NC(Cc1ccccc1)C(=O)O)c1ccccc1 (stereo not drawn)	none
CC(CCC(C)C(C)(C)C)[C@@H]1CC[C@H]2C3C[C@H](OS(O)(=S)=S)[C@H]4C[C@H](OS(O)(=S)=S)[C@@H](OS(O)(=S)=S)C[C@]4(C)[C@H]3CC[C@]12C (stereo partly drawn) (tested in a mixture with another compound)	GLP1R inv ag inconclusive, ATXN2 expr inh inconclusive, ATXN viability 18µM, TGFb SMAD3 inh inconclusive, HepG2 viability 16µM
Cc1cccc(Cn2c(=O)n(-c3cc(C)cc(C)c3)c(=O)c3oc4ccccc4c32)c1	none (no result: GLP-1R agonist, ATXN2 expr inh, ATXN viability)
CC/C(O)=N/S(=O)(=O)c1ccc(-c2c(-c3ccccc3)noc2C)cc1	none (no result: GLP1R inv ag, ATXN2 expr inh, ATXN viability, TGFb SMAD3 inh, HepG2 viability)
N#C/C(=C(/O)COC(=O)c1ccc2c(c1)OCCO2)c1nc2ccccc2[nH]1	GLP1R inv ag inconclusive, ATXN viability inconclusive, HepG2 viability 16µM
COc1ccc(F)c(F)c1C(=O)c1cnc(NC2CCN(S(C)(=O)=O)CC2)nc1N	ATXN2 expr inh 2.73µM (no result: GLP1R inv ag, GLP-1R agonist, ATXN viability, TGFb SMAD3 inh, HepG2 viability)
Fc1ccc(C2CC(c3cccs3)=NN2c2ccccc2)cc1 (stereo not drawn)	GLP1R inv ag inconclusive, ATXN2 expr inh inconclusive (no result: ATXN viability)
Cc1onc(-c2ccccc2Cl)c1C(=O)Nc1nnc(-c2ccc(Cl)cc2Cl)s1	none
Clc1ccc(Cn2cc3c(n2)-c2cc4ccccc4n2C3)cc1	none (no result: GLP1R inv ag, GLP-1R agonist, ATXN2 expr inh, ATXN viability)
Cc1cc(O)c(CN2CCN(c3ccccc3)CC2)c2oc(=O)cc(C)c12	none (no result: GLP-1R agonist, ATXN2 expr inh, ATXN viability, TGFb SMAD3 inh)
COc1ccc(Cn2nnnc2CN2CCC(c3nc4ccccc4s3)CC2)cc1	none
C[C@]12CCC(=O)C=C1[C@@H]1CC1[C@H]1[C@H]3[C@@H]4C[C@H]4[C@@]4(CCC(=O)O4)[C@@]3(C)CC[C@H]12 (stereo partly drawn)	none (no result: GLP1R inv ag, GLP-1R agonist, ATXN viability, TGFb SMAD3 inh, HepG2 viability)
Nc1c(C(=O)NCc2ccc(F)cc2)c2nc3ccccc3nc2n1CCCN1CCOCC1	GLP1R inv ag inconclusive, ATXN2 expr inh inconclusive, TGFb SMAD3 inh inconclusive, HepG2 viability 17.8µM
CCCCNC(=S)NCC(c1ccccc1)c1c[nH]c2ccccc12 (stereo not drawn)	GLP1R inv ag inconclusive, ATXN2 expr inh inconclusive, ATXN viability inconclusive, TGFb SMAD3 inh inconclusive
COc1ccc2nc(NC(=O)c3cc(C)oc3C)sc2c1	none
Cc1ccc(CS(=O)(=O)c2ncc(Cl)c(C(=O)Nc3nnc(C(C)C)s3)n2)cc1	GLP1R inv ag inconclusive, ATXN2 expr inh inconclusive, ATXN viability inconclusive, TGFb SMAD3 inh 12.6µM, HepG2 viability 11.2µM!
O=C(c1ccc(C(=O)N2CCC(N3CCCC3)CC2)c(Nc2ccccc2)c1)N1CCC(N2CCCC2)CC1	none (no result: GLP1R inv ag, GLP-1R agonist, ATXN viability, TGFb SMAD3 inh, HepG2 viability)
Nc1ccc2c(c1)C(=O)N(c1ccc3ccccc3c1)C2=O	none (no result: GLP1R inv ag, GLP-1R agonist, ATXN2 expr inh, ATXN viability)
CC(=O)OCC(NC(=O)C(COCc1ccccc1)NC(=O)OC(C)(C)C)C1OC(n2cc(C)c(=O)[nH]c2=O)C(OC(C)=O)C1OC(C)=O (stereo not drawn)	none (no result: GLP1R inv ag, GLP-1R agonist, ATXN2 expr inh, ATXN viability)
